PubChem BioAssay (NCATS)
Where “and” joins values, the source holds several entries; their conditions need not be identical. Equal values may be shown once. Records with an inconclusive call do not appear. The source holds several records for some structures; these can differ, active in one and inactive in another. Calls of active or inactive are those of the source. The call rests on the fitted dose curve; in most records, active means well fitted inhibition curve with a large enough effect; inconclusive means small, poorly fitted or top-dose-only effect; inactive means flat fitted curve, though single readings scatter.

Legend:
KB-3-1 = test: Cytotoxic Profiling of Annotated Libraries Using Quantitative High-Throughput Screening (AID 1296008); conditions: Five cell lines viability, CellTiter-Glo ATP luminescence, 48-72 h; max response: stronger effect = lower value; on max response: on the % scale 0 is the no-effect control and ±100 the full control effect
Method in brief: (§1)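 Cytotoxicity was measured as CellTiter-Glo ATP luminescence, read after 10 min at room temperature. Compound treatment of the cells lasted 48 or 72 hr at 37 degrees Celsius in a qHTS format.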

MCC-13 = test: qHTS assay to identify novel small-molecules to repurpose for Merkel cell carcinoma treatment (AID 1296009); conditions: MCC and control cell lines, CellTiter-Glo viability, 72 h; series mostly up to 46 µM
Method in brief: (§2)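 72 hr, 37 degree celsius; NPC 8-pt / MIPE 11-pt dose response; compound pinned in DMSO; CellTiter-Glo, 10 min RT, luminescence; normalized to no-cell and DMSO controls.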

MCC-26 = test: as above; conditions: MCC and control cell lines, CellTiter-Glo viability, 72 h; series mostly up to 46 µM
Method in brief: as §2

MKL-2 = test: as above; conditions: MCC and control cell lines, CellTiter-Glo viability, 72 h; series mostly up to 46 µM
Method in brief: as §2

CRL-7250 [1] = test: Cytotoxic Profiling of Annotated Libraries Using Quantitative High-Throughput Screening (AID 1296008); conditions: Five cell lines viability, CellTiter-Glo ATP luminescence, 48-72 h; max response: stronger effect = lower value; on max response: on the % scale 0 is the no-effect control and ±100 the full control effect
Method in brief: as §1

HEK293 = test: as above; conditions: Five cell lines viability, CellTiter-Glo ATP luminescence, 48-72 h; max response: stronger effect = lower value
Method in brief: as §1

MKL-1 = test: qHTS assay to identify novel small-molecules to repurpose for Merkel cell carcinoma treatment (AID 1296009); conditions: MCC and control cell lines, CellTiter-Glo viability, 72 h; series mostly up to 46 µM
Method in brief: as §2

CRL-7250 [2] = test: as above; conditions: MCC and control cell lines, CellTiter-Glo viability, 72 h; series mostly up to 44.8 µM
Method in brief: as §2

PC15 = test: qHTS profiling for inhibitors of Plasmodium falciparum proliferation (AID 504749); conditions: P. falciparum in erythrocytes, SYBR Green DNA, 72 h; series mostly up to 28.7 µM
Method in brief: (§3)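 Infected RBCs, 0.3% parasitemia/2.5% Hct final; cpd 72 h, 37 C, 5% CO2; lysis buffer with saponin/triton/SYBR Green I, o/n RT dark; FI 485/535; norm. to artemisinin (0.29 uM) and DMSO.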

PC26 = test: as above; conditions: P. falciparum in erythrocytes, SYBR Green DNA, 72 h; series mostly up to 28.7 µM
Method in brief: as §3

PC49 = test: as above; conditions: P. falciparum in erythrocytes, SYBR Green DNA, 72 h; series mostly up to 28.7 µM
Method in brief: as §3

SC27B = test: as above; conditions: P. falciparum in erythrocytes, SYBR Green DNA, 72 h; series mostly up to 28.7 µM
Method in brief: as §3

TAB109 = test: as above; conditions: P. falciparum in erythrocytes, SYBR Green DNA, 72 h; series mostly up to 28.7 µM
Method in brief: as §3

TAB113 = test: as above; conditions: P. falciparum in erythrocytes, SYBR Green DNA, 72 h; series mostly up to 28.7 µM
Method in brief: as §3

TAB165 = test: as above; conditions: P. falciparum in erythrocytes, SYBR Green DNA, 72 h; series mostly up to 28.7 µM
Method in brief: as §3

HaCat [3] = test: Cytotoxic Profiling of Annotated Libraries Using Quantitative High-Throughput Screening (AID 1296008); conditions: Five cell lines viability, CellTiter-Glo ATP luminescence, 48-72 h; max response: stronger effect = lower value; on max response: on the % scale 0 is the no-effect control and ±100 the full control effect
Method in brief: as §1

NIH3T3 = test: as above; conditions: Five cell lines viability, CellTiter-Glo ATP luminescence, 48-72 h; max response: stronger effect = lower value
Method in brief: as §1

HACAT [4] = test: qHTS assay to identify novel small-molecules to repurpose for Merkel cell carcinoma treatment (AID 1296009); conditions: MCC and control cell lines, CellTiter-Glo viability, 72 h; at 44.8 µM (top of the series) unless noted
Method in brief: as §2

W2 = test: qHTS profiling for inhibitors of Plasmodium falciparum proliferation (AID 504749); conditions: P. falciparum in erythrocytes, SYBR Green DNA, 72 h; series mostly up to 28.7 µM
Method in brief: as §3
Further: nearly all actives have a fitted effect of over 60% in size.
Potency means the concentration at half of the fitted maximal effect.

C=C1C[C@@H]2[C@H](CC[C@]3(C)C(=O)CC[C@@H]23)[C@@]2(C)C=CC(=O)C=C12
inactive: max response (KB-3-1) -16.4% | Potency (MCC-13) | Potency (MCC-26)
active: Potency (MKL-2) 13.3 µM

Cc1sc2c(c1C)C(c1ccc(Cl)cc1)=N[C@@H](CC(=O)OC(C)(C)C)c1nnc(C)n1-2
active: Potency (CRL-7250 [1]) 0.372 µM | Potency (HEK293) 0.526 µM | Potency (MKL-1) 5.9 µM | Potency (MKL-2) 0.264 µM

CO[C@]12CC[C@@]3(C[C@@H]1[C@](C)(O)C(C)(C)C)[C@@H]1Cc4ccc(O)c5c4[C@@]3(CCN1CC1CC1)[C@H]2O5
active: Potency (HEK293) 21.5 µM | Potency (MCC-13) 53.9 µM | Potency (MKL-2) 34 µM

O=NN(CCCl)C(=O)NC1CCCCC1
inactive: outcome (CRL-7250 [2])

O=C1NCN(c2ccccc2)C12CCN(CC1COc3ccccc3O1)CC2 (stereo unspecified)
inactive: Potency (PC15) | Potency (PC26) | Potency (PC49) | Potency (SC27B) | Potency (TAB109) | Potency (TAB113) | Potency (TAB165) | max response (CRL-7250 [1]) -15.4% | max response (HaCat [3]) 4.17% | max response (KB-3-1) -9.57% | max response (NIH3T3) -1.57% | Potency (MCC-13) | Potency (MCC-26) | Potency (MKL-1) | Potency (MKL-2)

COC[C@@H](NC(C)=O)C(=O)NCc1ccccc1
inactive: max response (HEK293) -4.08% | outcome (HaCat [3]) | max response (KB-3-1) 8.88% | max response (NIH3T3) 2.94% | outcome (HACAT [4]) | Potency (MCC-13) | Potency (MCC-26) | Potency (MKL-1) | Potency (MKL-2)

C[C@@H]1[C@@H](CC(C[C@H]2O[C@@H]3O[C@]4(C)CC[C@@H]5[C@H](C)CC[C@@H]([C@H]2C)[C@@]35OO4)C[S+](=O)([O-])c2ccc(COC(=O)N(C)C)cc2)O[C@@H]2O[C@]3(C)CC[C@H]4[C@H](C)CC[C@@H]1[C@@]24OO3 (stereo partly specified)
active: Potency (KB-3-1) 1.32 µM | Potency (MKL-1) 1.18 µM | Potency (MKL-2) 0.59 µM

CNC(=O)N1N=C(c2ccc(N)cc2)c2cc3c(cc2CC1C)OCO3 (stereo unspecified)
inactive: max response (HaCat [3]) -13.3% and -0.52% | max response (NIH3T3) -39.3% | Potency (MKL-1)
active: Potency (HEK293) 23.1 µM | Potency (MKL-2) 7.43 µM

Oc1cc(Cl)ccc1Oc1ccc(Cl)cc1Cl
inactive: max response (KB-3-1) 3.49% | Potency (MCC-26)
44.2 µM (active) and inactive: Potency (MCC-13)
active: Potency (PC15) 7.08 µM | Potency (PC26) 7.57 µM | Potency (PC49) 12.6 µM | Potency (SC27B) 4.47 µM | Potency (TAB109) 10 µM | Potency (TAB113) 4.47 µM | Potency (TAB165) 3.55 µM | Potency (W2) 3.38 µM | Potency (CRL-7250 [1]) 39.4 µM | Potency (HEK293) 22.1 µM | Potency (MKL-2) 24.8 µM

Cc1ccccc1C(OCCN(C)C)c1ccccc1 (stereo unspecified)
inactive: outcome (CRL-7250 [2])

CCCNC(=O)NS(=O)(=O)c1ccc(Cl)cc1
inactive: outcome (CRL-7250 [2])

O=C1[C@H](CC[C@H](O)c2ccc(F)cc2)[C@@H](c2ccc(O)cc2)N1c1ccc(F)cc1
inactive: outcome (CRL-7250 [2])

CC(C)=CCOc1c2occc2cc2ccc(=O)oc12
inactive: max response (CRL-7250 [1]) -11.3% | outcome (HaCat [3]) | max response (KB-3-1) -18.5% | max response (NIH3T3) -0.907% | outcome (HACAT [4]) | Potency (MCC-13) | Potency (MCC-26) | Potency (MKL-1) | Potency (MKL-2)

CCN(CC)CCN1C(=O)CN=C(c2ccccc2F)c2cc(Cl)ccc21
active: Potency (W2) 4.78 µM
inactive: Potency (PC15) | Potency (PC26) | Potency (PC49) | Potency (SC27B) | Potency (TAB113) | max response (CRL-7250 [1]) -7.13% | max response (HaCat [3]) 0.85% | max response (KB-3-1) -5.99% | outcome (NIH3T3) | Potency (MCC-13) | Potency (MCC-26) | Potency (MKL-1) | Potency (MKL-2)

O=C(O)CCNC(=O)c1ccc(N=Nc2ccc(O)c(C(=O)O)c2)cc1
inactive: outcome (CRL-7250 [2])

C[C@H]1c2cccc(O)c2C(O)=C2C(=O)[C@]3(O)C(O)=C(C(N)=O)C(=O)[C@@H](N(C)C)[C@@H]3[C@@H](O)[C@@H]21
inactive: outcome (CRL-7250 [2])
